# Reference: publication PMC6919601, “Identification of Plasmodium dipeptidyl aminopeptidase allosteric inhibitors by high throughput screening” (PLoS ONE, 2019)
# Among all 110,000 compounds or so, about 230 (0.21%) showed an effect of 50% or more. Many of the other results were omitted from the sample, so strong results are more common in it than they were.
# Molecular target: DPAP1 (Plasmodium falciparum, UniProt Q8IIJ9)
# Assay: primary screen, percent inhibition; read by cleavage of a fluorogenic dipeptide substrate; higher = more effect of the substance
# Parameters: species or system P. falciparum D10 trophozoite lysates; single well
# 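Also: 30 min substrate incubation versus DMSO and 10 µM JCP410 controls.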
# Chain of DPAP1 (Q8IIJ9 whole entry, looked up): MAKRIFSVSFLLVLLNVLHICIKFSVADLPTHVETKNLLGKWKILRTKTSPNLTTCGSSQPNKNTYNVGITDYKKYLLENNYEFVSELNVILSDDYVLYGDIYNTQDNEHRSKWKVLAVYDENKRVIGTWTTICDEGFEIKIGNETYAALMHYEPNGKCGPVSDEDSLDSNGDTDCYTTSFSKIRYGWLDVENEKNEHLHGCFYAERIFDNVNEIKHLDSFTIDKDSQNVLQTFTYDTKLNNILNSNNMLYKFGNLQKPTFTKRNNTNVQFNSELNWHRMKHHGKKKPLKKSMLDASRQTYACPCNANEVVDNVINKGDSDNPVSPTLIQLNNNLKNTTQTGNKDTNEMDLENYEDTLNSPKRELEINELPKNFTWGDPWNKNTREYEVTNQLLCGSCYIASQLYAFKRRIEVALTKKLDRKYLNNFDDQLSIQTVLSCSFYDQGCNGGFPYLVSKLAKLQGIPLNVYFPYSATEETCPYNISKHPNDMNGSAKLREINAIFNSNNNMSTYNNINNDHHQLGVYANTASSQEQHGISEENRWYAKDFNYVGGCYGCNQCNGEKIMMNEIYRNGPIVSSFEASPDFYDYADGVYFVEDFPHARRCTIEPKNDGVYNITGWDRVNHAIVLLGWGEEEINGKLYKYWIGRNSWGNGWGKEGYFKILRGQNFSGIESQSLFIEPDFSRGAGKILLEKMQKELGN
row,SMILES,% Inhibition @ 10 uM [%]
1,Cc1cc(C)n(CC(O)Cn2c3ccccc3c3ccccc32)n1 (stereo not shown),-10.2
2,CCn1c2ccc(F)cc2c2nnc(S)nc21,32.8
3,N#Cc1sc2nc(-c3cccs3)cc(C(F)(F)F)c2c1N,-2.32
4,O=c1[nH]c(=S)[nH]c2sc3c(c12)CCC1(CCCCC1)C3,5.93
5,CCC(C(=O)NCc1ccc(OC(C)C)cc1)n1nc(C)c2sc3ccccc3c2c1=O (stereo not shown),2.8
6,Sc1nnc2[nH]c3ccccc3c2n1,56.9
7,Cc1cc(C)c(C#N)c(SCc2ccccc2F)n1,40.7
8,Cn1cc(Br)c(C(=O)Nc2sc3c(c2C(N)=O)CCCCC3)n1,51.9
9,Cc1ccc(CNS(=O)(=O)c2cn(C)cn2)cc1,1.47
10,N#CC1=C2SCN(CCc3ccccc3)CN2C(=O)CC1c1ccc(F)cc1 (stereo not shown),51.6
11,O=C(CCC1CCCCC1)NC1(C(F)(F)F)NC(=O)N(Cc2ccccc2)C1=O (stereo not shown),-3.33
12,CC(=O)c1c(C)nc(S)c(C#N)c1-c1ccc(Cl)cc1,33.7
13,CC(C)(C)c1cc(-c2ccco2)c(C#N)c(S)n1,20.6
14,c1ccc(-c2nc3c4cnn(-c5ccccc5)c4ncn3n2)cc1,-6.09
15,Oc1ncnc2sc3c(c12)CCN(Cc1ccccc1)C3,6.74
16,O=c1c2c3c(sc2[nH]c(=S)n1C1CCCCC1)CCCC3,9.26
17,COc1ccc2nc3sc(C(=O)NCCCN4CCCC4=O)cc3cc2c1,84.6
18,CCCn1c(=N)c(S(=O)(=O)c2ccc(C)cc2)cc2c(=O)n3ccccc3nc21,3.99
19,CC1=C(C(=O)Nc2ccc(Br)cn2)C(c2ccccc2C)C2=C(O)CCCC2=N1 (stereo not shown),2.7
20,COc1ccc2cc3cc(C(=O)NCCN(C)C)oc3nc2c1,-1.54
21,Cc1cc(C)c2nc(N3CCCC(C(=O)N4CCCCCC4)C3)sc2c1 (stereo not shown),1.8
22,CN1CCN(C(=O)c2ccc(Cn3c(SCc4ccccc4F)nc4ccncc43)cc2)CC1,-1.92

row,SMILES,% Inhibition @ 10 uM [%]
1,COc1ccc(C(=O)CCNCCC(=O)O)cc1,30.1
2,CC(=O)ON1C(=O)C(c2ccccc2)=C(c2ccccc2)C1=O,82
3,O=C1c2cccc3cccc(c23)C(=O)N1CCN1CCN(S(=O)(=O)c2ccc(Cl)cc2)CC1,5.97
4,CN(Cc1ccccc1)C(=O)c1noc2c1COc1ccccc1-2,7.85
5,COc1ccccc1N1C(=O)CC(N2CCN(C)CC2)C1=O (stereo not shown),-6.08
6,COc1ccccc1/C=C/c1nn2c(C3COc4ccccc4O3)nnc2s1 (stereo not shown),50.2
7,c1ccc2c(Cc3c[nH]c4ccccc34)c[nH]c2c1,-0.0372
8,C#CCN1C(=O)C(O)(CC(=O)c2ccc3ccccc3c2)c2ccccc21 (stereo not shown),-20.7
9,C[C@H](NC(=O)CCc1ccccc1)c1ccccc1,4.22
10,COCCOC(=O)N/C=C\c1nc(O)c2ccccc2n1,-4.65
11,CN(C)c1ccc(NC(=O)C23CC4CC(C2)CC(n2cnc(Cl)n2)(C4)C3)cc1,-0.305
12,CCSc1c(S)cnn(-c2ccccc2)c1=O,1.7
13,COCC(=O)Nc1nc2nccc(C)n2n1,-1.31
14,CCCCN(C)C(=O)CCNC(=O)Cn1ccc2ccccc2c1=O,7.85
15,CCc1ccc(C2c3c(oc4ccccc4c3=O)C(=O)N2c2nc(C)c(C(=O)OC)s2)cc1 (stereo not shown),-1.86
16,COCCCNC(=O)Cc1coc2ccc3ccccc3c12,2.01
17,COc1ccccc1CNC(=O)c1c2c(nn1C)-c1ccccc1SC2,8.62
18,CCOC(=O)C1=C(O)/C(=C\c2ccccc2OC)N=C1C,-1.6
19,N#Cc1c(-c2cccs2)cc(-c2ccccc2)nc1S,20.6
20,NC(=O)/C=C/C(=O)Nc1ccccc1,-3.13
21,COCCNC(=O)c1noc2c1COc1ccccc1-2,60
22,Cn1c(C2=CC(C)(C)NC(C)(C)C2)ccc1C1=CC(C)(C)NC(C)(C)C1,-5.9

row,SMILES,% Inhibition @ 10 uM [%]
1,CCOC(=O)N1CCN(C(=O)Cc2c(C(=O)O)n(C)c3ccccc23)CC1,2.84
2,O=C1C(Sc2ccccc2)=C(O)c2cccc3cccc1c23,68.7
3,CCCCNC(=O)c1cnn2c(C(F)F)cc(-c3ccccc3)nc12,4.08
4,CCOc1cc(CN2CCN(Cc3ccccc3)CC2)ccc1O,3.9
5,COCCN(Cc1ccco1)C(=O)c1cc2c(Cl)nc3ccccc3c2s1,3.88
6,COc1cc(NS(=O)(=O)c2ccc(N3C(=O)c4ccccc4C3=O)cc2)nc(OC)n1,-1.96
7,CCOC(=O)C1=C(O)/C(=C\c2cc(C)n(-c3cc(C)ccc3OC)c2C)N=C1C,3.47
8,CC(=O)Nc1ccc(Oc2ccc(NC(C)=O)c(NC(C)=O)c2)cc1,70.7
9,O=C(O)c1ccccc1NC(=O)C12CC3CC(CC(C3)C1)C2,-5.44
10,Cc1nnc(N2CCC(C(=O)NCCc3ccc(Cl)cc3)CC2)c2nn(-c3ccccc3)c(C)c12,0.58
11,CC(NC(=O)c1ccc(Br)cc1)C1COc2ccccc2O1 (stereo not shown),3.24
12,Cc1ccccc1OCC(O)CN1CCN(CC(O)COc2ccccc2C)CC1 (stereo not shown),-0.053
13,COc1ccc(CN2CSC3=C(C#N)C(c4ccc(C)cc4)CC(=O)N3C2)cc1 (stereo not shown),43.8
14,Cc1ccc(C2CC(=O)N3CN(C4CCCCC4)CSC3=C2C#N)cc1 (stereo not shown),25.9
15,COc1cc(CN2CCc3c([nH]c4ccccc34)C2)cc2c1OCO2,-5.11
16,COc1ccc2ccccc2c1C1CC(=O)N2CN(Cc3ccccc3)CSC2=C1C#N (stereo not shown),35.8
17,Cc1ccc(C)c(-c2csc(Nc3ccc(C)c(Cl)c3)n2)c1,0.912
18,Cn1cc(Br)c(C(=O)Nc2sc3c(c2C(N)=O)CCC3)n1,1.02
19,Cc1nnc2c(Oc3ccc(-c4ccccc4)cc3)nc3ccccc3n12,-7.23
20,COC(=O)c1ccc(Oc2nc(C)cc(N)n2)cc1,-2.87
21,CCOc1ccc(-c2cn(-c3ccccc3F)c(S)n2)cc1,56.2
22,COc1ccc2nc3sc(C(=O)N4CCOCC4)cc3cc2c1,89.7

row,SMILES,% Inhibition @ 10 uM [%]
1,COc1ccc(NC(=O)C2=C(C)NC(=O)NC2c2ccc(OC)cc2)cc1 (stereo not shown),9.5
2,CSC1=C(C#N)C(C)C2=C(O)CC(C)(C)CC2=N1 (stereo not shown),2.76
3,CCOC(=O)c1c(C)nc(S)c(C#N)c1-c1ccc(OC)cc1,52.9
4,COc1ccc(C2=CC(c3ccc(F)c(Br)c3)n3nnnc3N2)cc1 (stereo not shown),1.73
5,CCCc1nc2ccccc2n1Cc1ccccc1OC,0.913
6,CSc1nnc2c(n1)[nH]c1ccc(C)cc12,2.51
7,COc1cc(/C=C2/NC(=O)N(Cc3ccccc3F)C2=O)cc(Cl)c1O,-1.28
8,c1ccc2nc3c(nc2c1)[nH]c1ccccc13,-1.8
9,CC(C)Cc1c(C#N)c(N)nc2sc(C#N)c(N)c12,5.2
10,CCn1c(C(=O)N2CCC(C(=O)NCCN(CC(C)C)CC(C)C)CC2)cc2sccc21,-5.19
11,COc1ccc2nc3sc(C(=O)NCCN4CCOCC4)cc3cc2c1,3.07
12,CC(C)(C)c1ccc(C(=O)NCc2cccc3ccccc23)cc1,-3.48
13,Cc1nsc2ccc(Cl)cc12,55
14,NC(=O)c1c(NC(=O)C2CCC2)sc2c1CCCCC2,7.35
15,CCC1CCc2nc(S)c(C#N)c(C(F)(F)F)c2C1 (stereo not shown),88.2
16,COc1cc(C2=N/C(=C\c3ccc(C(C)(C)C)cc3)C(=O)O2)cc(OC)c1OC,84.3
17,N#Cc1c(-c2ccc3c(c2)OCO3)cc(-c2ccccc2)nc1S,11.7
18,COC(=O)C(O)(c1ccc(N)cc1)C(F)(F)F (stereo not shown),0.937
19,COc1ccc(CN(Cc2ccccc2)S(=O)(=O)c2ccc(-n3cnnn3)c(C)c2)cc1,2.08
20,CCCCCc1nc(N)c(C#N)c(-c2ccccc2)c1CCCC,-5.9
21,COc1ccc(CC(=O)Nc2sc3c(c2C(N)=O)CCCC3)cc1,2.13
22,Cc1cc(C)c2c(n1)sc1c(=O)oc(C)nc12,-0.13

row,SMILES,% Inhibition @ 10 uM [%]
1,CCOc1ccc(C2C(C#N)=C(N)SC(N)=C2C#N)cc1OC,57.7
2,CCS(=O)(=O)c1nc(S(=O)(=O)c2ccc(C)cc2)c(NCCc2ccccc2)s1,-5.89
3,Cc1cc(C(=O)NCCc2ccccc2)c2c(C)nn(-c3ccccc3)c2n1,-6.46
4,CC[C@H](C)[C@H](NC(=O)Cc1ccncc1)C(=O)N[C@@H](CCc1ccccc1)C(=O)CO,-4.17
5,CCn1c(C(=O)N2CCC(C(=O)NCCC(C)C)CC2)cc2sccc21,92.1
6,CCOc1ccc(-c2nn3c(-c4cc(OC)c(OC)c(OC)c4)nnc3s2)cc1,56.2
7,CC(=O)C1=C(C)OC(N)=C(C#N)C1c1ccccc1[N+](=O)[O-] (stereo not shown),-1.29
8,Cc1nc(NC(=O)c2ccccc2Cl)ccc1Br,-2.67
9,COc1ccc(CNC(=O)Cn2ncn3cccc3c2=O)cc1,-5.15
10,c1ccc(C2CCC(NCc3ccncc3)CC2)cc1 (stereo not shown),97.8
11,CCn1cc2c(n1)-c1c(oc(C(=O)NCc3cccc(Br)c3)c1C)CC2,13.8
12,CCc1c(C#N)c(S)nc2c1CCC2,88.7
13,CC(C)(C)n1ncc2c(=O)n(Cc3c(F)cccc3Cl)cnc21,-1.75
14,Cc1ccc(C2CC(=O)N3CN(Cc4cccnc4)CSC3=C2C#N)cc1 (stereo not shown),43.8
15,Cc1nnc2c(NCc3ccco3)nc3ccc(C(=O)c4ccccc4)cc3n12,-6.09
16,Cc1ccccc1C1CC(=O)N2CN(C3CCCCC3)CSC2=C1C#N (stereo not shown),24
17,Cc1nc2c(c(C)c1CCC(=O)N1CCC(C)CC1)c(=O)n(C)c(=O)n2C,-3.1
18,Cc1ccc(S(=O)(=O)c2cc3c(=O)n4ccccc4nc3n(CCO)c2=N)cc1,-4.59
